The subject of assay [1] is PRMT1 (protein arginine N-methyltransferase 1). Briefly: small molecules binding arginine methyltransferase PRMT1 – biochemical, small-molecule microarray, 635 nm fluorescence, primary screen (AID 1088).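 Further: binding of Prmt1 protein to compounds spotted on small-molecule microarray slides.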 The conditions noted are these: higher = more signal.
Assay [2] in a line: growth effects on S. cerevisiae YJM789 – YJM789 clinical isolate, OD600, 24 h, basal, primary screen (AID 1089).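 Further: growth of clinical yeast isolate S. cerevisiae YJM 789 seeded 1000 cells per well; test concentration not given here.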 The following applies: higher = more signal, called active from +8 up or from −8 down.
The nature of assay [3]: S. pombe growth modifiers, basal conditions – strain 972, OD600, 24 h, no modulator, primary screen (AID 1090).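 Further: basal condition with compound alone and no growth modifier present; test concentration not given here.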 The following applies: S. pombe 972 growth, higher = more signal, called active from +8 up or from −8 down.
Assay [4] can be described thus: budding yeast growth modifiers under rapamycin – strain BY4716, OD600, 96 h, primary screen (AID 1091). Further: test concentration not given here. The conditions noted are these: S. cerevisiae BY4716 + rapamycin, higher = more signal, called active from +8 up or from −8 down.
The target in assay [5] is Torsin-1A-interacting protein 2 (Homo sapiens) (UniProt Q8NFQ8). Kind of assay: small molecules binding lysate-expressed LULL1 – cell lysate, human LULL1 lysate, 635/667 nm fluorescence, primary screen (AID 1092).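 Further: probe is lysate of COS7 cells overexpressing human LULL1; score merges per-feature 667 nm fluorescence with signal-to-noise.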 The following applies: small-molecule microarray, hLULL1 lysate binding, 635 nm fluorescence; higher = more signal.
Sequence of Torsin-1A-interacting protein 2 (Homo sapiens) (Q8NFQ8 whole entry, looked up): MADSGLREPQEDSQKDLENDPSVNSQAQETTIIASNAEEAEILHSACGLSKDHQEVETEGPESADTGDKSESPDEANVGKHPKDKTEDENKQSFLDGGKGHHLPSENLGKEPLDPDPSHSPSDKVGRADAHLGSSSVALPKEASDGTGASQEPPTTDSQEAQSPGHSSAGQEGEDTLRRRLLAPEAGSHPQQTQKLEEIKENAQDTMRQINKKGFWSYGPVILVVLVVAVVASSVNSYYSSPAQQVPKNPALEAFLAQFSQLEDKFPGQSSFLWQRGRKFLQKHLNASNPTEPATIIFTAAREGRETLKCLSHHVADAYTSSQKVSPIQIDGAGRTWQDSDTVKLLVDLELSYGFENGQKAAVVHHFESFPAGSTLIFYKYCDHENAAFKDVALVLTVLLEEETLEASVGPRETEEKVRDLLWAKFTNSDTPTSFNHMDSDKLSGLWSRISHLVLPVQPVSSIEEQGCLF
The nature of assay [6]: optical density change of DRC41 E. coli – strain DRC41, OD650, 24 h, E. coli filamentation project, primary screen (AID 1093).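 Further: MC1000 strain lacking acrAB efflux and sulA so SOS filamentation is blocked; test concentration not given here.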 The conditions noted are these: E. coli DRC41 growth, higher = more signal, called active from +8 up or from −8 down.
A short description of assay [7]: probe aLefty2 binding to arrayed compounds – biochemical, biotinylated probe, 635/667 nm fluorescence, primary screen (AID 1094).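 Further: score merges spot fluorescence near 667 nm with spot signal-to-noise ratio.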 The conditions noted are these: small-molecule microarray, higher = more signal.
The test system of assay [8] is Noggin (protein binding on small-molecule microarray). Kind of assay: small molecules binding Noggin protein – biochemical, 635/667 nm fluorescence, primary screen (AID 1095).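 Further: score merges 667 nm feature fluorescence with signal to noise over triplicate slides.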 The following applies: 635 nm fluorescence, higher = more signal.
For assay [9], the target named is Neurogenic locus notch homolog protein 3 (Homo sapiens) (UniProt Q9UM47). Briefly: small molecules binding NOTCH3 protein – biochemical, 635/667 nm fluorescence, primary screen (AID 1096). The following applies: small-molecule microarray, 635 nm fluorescence, higher = more signal.
Sequence of Neurogenic locus notch homolog protein 3 (Homo sapiens) (Q9UM47 whole entry, looked up): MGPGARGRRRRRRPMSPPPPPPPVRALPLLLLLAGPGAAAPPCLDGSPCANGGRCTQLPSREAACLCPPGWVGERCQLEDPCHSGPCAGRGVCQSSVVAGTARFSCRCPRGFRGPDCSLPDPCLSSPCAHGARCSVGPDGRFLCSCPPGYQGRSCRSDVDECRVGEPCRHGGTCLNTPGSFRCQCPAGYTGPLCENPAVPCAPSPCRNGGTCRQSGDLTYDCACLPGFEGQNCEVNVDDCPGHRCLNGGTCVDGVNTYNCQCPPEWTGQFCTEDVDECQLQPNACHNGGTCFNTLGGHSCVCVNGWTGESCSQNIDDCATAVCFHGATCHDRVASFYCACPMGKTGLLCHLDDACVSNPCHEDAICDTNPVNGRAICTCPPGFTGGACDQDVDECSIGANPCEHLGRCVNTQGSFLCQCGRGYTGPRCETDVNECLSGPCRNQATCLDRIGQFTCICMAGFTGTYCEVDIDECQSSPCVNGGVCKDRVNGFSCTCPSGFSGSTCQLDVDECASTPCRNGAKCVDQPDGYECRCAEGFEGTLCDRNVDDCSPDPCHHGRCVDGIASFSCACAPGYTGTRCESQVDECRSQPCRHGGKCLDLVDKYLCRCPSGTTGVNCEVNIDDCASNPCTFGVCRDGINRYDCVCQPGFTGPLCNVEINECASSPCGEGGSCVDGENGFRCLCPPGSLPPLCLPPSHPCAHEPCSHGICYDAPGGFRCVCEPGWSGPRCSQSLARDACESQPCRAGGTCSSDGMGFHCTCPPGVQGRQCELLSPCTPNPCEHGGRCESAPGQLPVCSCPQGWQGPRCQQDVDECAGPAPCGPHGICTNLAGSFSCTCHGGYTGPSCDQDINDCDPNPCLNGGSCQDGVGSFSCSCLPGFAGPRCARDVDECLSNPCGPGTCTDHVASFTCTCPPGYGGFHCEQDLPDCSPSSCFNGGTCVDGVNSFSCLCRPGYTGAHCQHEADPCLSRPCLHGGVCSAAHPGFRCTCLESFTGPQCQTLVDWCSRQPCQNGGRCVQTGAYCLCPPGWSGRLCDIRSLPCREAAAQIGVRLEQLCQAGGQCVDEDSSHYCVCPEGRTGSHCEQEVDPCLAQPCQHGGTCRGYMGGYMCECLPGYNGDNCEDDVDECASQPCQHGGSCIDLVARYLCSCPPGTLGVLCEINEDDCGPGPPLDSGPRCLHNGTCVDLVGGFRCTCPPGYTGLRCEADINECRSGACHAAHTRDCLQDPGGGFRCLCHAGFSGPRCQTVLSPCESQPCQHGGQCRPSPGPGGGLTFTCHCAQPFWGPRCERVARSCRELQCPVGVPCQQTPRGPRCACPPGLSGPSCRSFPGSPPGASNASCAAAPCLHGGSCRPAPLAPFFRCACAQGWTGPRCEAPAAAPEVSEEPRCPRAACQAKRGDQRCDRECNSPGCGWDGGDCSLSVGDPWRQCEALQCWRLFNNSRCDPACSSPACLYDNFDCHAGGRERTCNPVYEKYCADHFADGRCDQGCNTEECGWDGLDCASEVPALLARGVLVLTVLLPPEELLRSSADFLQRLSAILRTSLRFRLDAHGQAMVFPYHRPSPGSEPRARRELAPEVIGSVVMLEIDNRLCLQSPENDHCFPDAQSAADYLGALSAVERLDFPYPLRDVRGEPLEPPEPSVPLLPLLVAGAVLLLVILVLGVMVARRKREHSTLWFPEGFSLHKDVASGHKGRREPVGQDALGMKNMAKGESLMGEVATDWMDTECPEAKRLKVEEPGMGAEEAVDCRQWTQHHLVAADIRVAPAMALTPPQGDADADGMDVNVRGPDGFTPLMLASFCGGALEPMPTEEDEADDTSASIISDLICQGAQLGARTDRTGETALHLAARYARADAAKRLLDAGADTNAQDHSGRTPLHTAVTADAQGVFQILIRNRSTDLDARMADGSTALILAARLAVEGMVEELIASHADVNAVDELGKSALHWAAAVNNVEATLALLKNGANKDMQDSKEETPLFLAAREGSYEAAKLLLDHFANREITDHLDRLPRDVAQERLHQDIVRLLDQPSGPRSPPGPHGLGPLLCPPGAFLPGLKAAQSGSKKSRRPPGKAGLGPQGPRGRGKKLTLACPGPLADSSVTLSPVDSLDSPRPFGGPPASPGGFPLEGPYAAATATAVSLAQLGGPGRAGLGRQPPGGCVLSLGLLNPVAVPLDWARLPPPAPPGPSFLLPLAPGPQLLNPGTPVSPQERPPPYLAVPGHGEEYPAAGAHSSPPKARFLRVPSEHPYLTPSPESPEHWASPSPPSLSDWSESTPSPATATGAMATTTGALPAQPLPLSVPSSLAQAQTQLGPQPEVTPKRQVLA
Assay [10] is described as follows: probe aEGFR binding to arrayed compounds – biochemical, biotinylated probe, 635/667 nm fluorescence, primary screen (AID 1097).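 Further: probe is a biotinylated anti-EGFR antibody binding compounds printed on slides; score combines fluorescence near 667 nm and signal to noise of each spot.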 The conditions noted are these: small-molecule microarray, higher = more signal.
Assay [11] deals with Plasmodium falciparum Sir2 (PF13_0152, Sir2A). Kind of assay: Plasmodium falciparum Sir2A binding compounds – biochemical, small-molecule microarray, 635 nm fluorescence, primary screen (AID 1098).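 Further: score merges spot fluorescence intensity with its signal-to-noise ratio.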 The conditions noted are these: fluorescence 635 nm, higher = more signal.
Assay [12] in a line: probe aDKK1 binding to arrayed compounds – biochemical, biotinylated probe, 635/667 nm fluorescence, primary screen (AID 1099).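 Further: score merges 667nm spot fluorescence with signal to noise across triplicate slides; reference of the scale not given here.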 The following applies: small-molecule microarray, higher = more signal.
Assay [13] can be described thus: probe aCHRDL2 binding to arrayed compounds – biochemical, biotinylated probe, 635/667 nm fluorescence, primary screen (AID 1100). The following applies: small-molecule microarray, higher = more signal.
Assay [14] is described as follows: change in splice reporter luminescence, either direction, cell-based, HEK293, spliceosome inhibition project, primary screen (AID 1101).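 Further: HEK293 cells carrying a splicing-competent luciferase reporter gene; test concentration not given here.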 The following applies: HEK293 splicing luciferase reporter, 24 h, higher = more signal, called active from +8 up or from −8 down. On the technique in general: In a reporter assay the amount or activity of a reporter protein is the signal.

Assay [15] concerns the target Fibroblast growth factor 10 (Homo sapiens) (UniProt O15520). Briefly: compounds binding fibroblast growth factor 10 – biochemical, small-molecule microarray, 635 nm fluorescence, primary screen (AID 1102). The following applies: FGF10 binding, fluorescence 635 nm, higher = more signal.
Assay [16] concerns glycogen synthase kinase-3 (GSK3A per assay name; protocol says GSK3B). Kind of assay: compounds binding glycogen synthase kinase-3 – biochemical, small-molecule microarray, 635 nm fluorescence, GSK3A, primary screen (AID 1103). Further: the record names both GSK3A and GSK3B. The conditions noted are these: fluorescence 635 nm, higher = more signal.
The target of assay [17] is Epidermal growth factor receptor (Homo sapiens) (UniProt P00533). Kind of assay: compounds binding epidermal growth factor receptor – biochemical, small-molecule microarray, 635 nm fluorescence, primary screen (AID 1104).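 Further: score merges 667 nm emission intensity with spot signal to noise over triplicate slides.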 The conditions noted are these: EGFR binding, higher = more signal.
Sequence of Epidermal growth factor receptor (Homo sapiens) (P00533 whole entry, looked up): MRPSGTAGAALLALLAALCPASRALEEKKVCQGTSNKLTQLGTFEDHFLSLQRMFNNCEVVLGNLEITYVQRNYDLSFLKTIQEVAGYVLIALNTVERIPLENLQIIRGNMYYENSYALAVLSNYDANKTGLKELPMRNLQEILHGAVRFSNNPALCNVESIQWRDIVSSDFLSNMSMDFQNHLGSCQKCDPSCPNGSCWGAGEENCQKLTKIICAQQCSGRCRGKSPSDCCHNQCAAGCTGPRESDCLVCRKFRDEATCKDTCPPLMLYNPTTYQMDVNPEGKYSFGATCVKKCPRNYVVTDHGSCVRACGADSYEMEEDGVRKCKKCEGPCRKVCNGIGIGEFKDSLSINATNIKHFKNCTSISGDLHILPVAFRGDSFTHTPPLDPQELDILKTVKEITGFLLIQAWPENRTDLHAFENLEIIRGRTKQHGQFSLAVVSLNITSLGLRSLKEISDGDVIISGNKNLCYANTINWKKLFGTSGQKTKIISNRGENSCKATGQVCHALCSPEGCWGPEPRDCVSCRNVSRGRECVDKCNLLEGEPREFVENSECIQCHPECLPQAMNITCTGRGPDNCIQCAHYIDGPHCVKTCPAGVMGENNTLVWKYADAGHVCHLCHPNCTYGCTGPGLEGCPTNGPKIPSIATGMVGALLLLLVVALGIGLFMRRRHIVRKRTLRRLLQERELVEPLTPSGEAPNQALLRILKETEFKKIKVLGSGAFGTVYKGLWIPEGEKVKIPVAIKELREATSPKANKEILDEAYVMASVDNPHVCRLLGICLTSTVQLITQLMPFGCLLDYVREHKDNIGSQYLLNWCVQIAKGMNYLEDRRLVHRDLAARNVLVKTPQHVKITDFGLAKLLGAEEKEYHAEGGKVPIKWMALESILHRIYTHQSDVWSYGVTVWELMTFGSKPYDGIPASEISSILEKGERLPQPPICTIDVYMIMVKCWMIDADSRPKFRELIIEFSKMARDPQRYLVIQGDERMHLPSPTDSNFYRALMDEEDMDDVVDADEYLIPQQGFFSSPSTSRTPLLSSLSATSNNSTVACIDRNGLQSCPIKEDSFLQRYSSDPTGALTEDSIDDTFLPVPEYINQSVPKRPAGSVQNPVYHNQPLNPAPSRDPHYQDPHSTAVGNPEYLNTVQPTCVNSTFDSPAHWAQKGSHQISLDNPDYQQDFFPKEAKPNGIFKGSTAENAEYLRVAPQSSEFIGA
Assay [18] has as its target Follistatin-related protein 3 (Homo sapiens) (UniProt O95633). Briefly: compounds binding follistatin-related protein 3 – biochemical, small-molecule microarray, 635 nm fluorescence, primary screen (AID 1105).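 Further: score merges emission near 667 nm and signal to noise per printed spot across three slides.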 The following applies: FSTL3 binding, higher = more signal.
The target in assay [19] is Dickkopf-related protein 1 (Homo sapiens) (UniProt O94907). Kind of assay: small molecules binding DKK1 protein – biochemical, small-molecule microarray, 635 nm fluorescence scan, primary screen (AID 1106).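 Further: score merges emission near 667 nm with signal to noise over three replicate slides.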 The following applies: higher = more signal.
Sequence of Dickkopf-related protein 1 (Homo sapiens) (O94907 whole entry, looked up): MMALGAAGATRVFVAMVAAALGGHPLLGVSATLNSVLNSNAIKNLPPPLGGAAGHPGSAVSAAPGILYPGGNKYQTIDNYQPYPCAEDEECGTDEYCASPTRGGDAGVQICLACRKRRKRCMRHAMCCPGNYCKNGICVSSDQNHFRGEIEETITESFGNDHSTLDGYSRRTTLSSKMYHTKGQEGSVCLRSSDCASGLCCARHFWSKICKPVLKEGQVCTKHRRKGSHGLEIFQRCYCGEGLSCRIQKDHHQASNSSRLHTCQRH
The test system of assay [20] is Inhibin beta A chain (activin A). Kind of assay: small molecules binding activin A – biochemical, small-molecule microarray, 635 nm fluorescence scan, primary screen (AID 1107).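 Further: mouse activin A protein probed at 4.33 µg/mL on printed slides; score merges bound-protein fluorescence near 667 nm with spot signal-to-noise.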 The following applies: INHBA, higher = more signal.

Calls of active or inactive are those of the source.

Sequence of Fibroblast growth factor 10 (Homo sapiens) (O15520 whole entry, looked up): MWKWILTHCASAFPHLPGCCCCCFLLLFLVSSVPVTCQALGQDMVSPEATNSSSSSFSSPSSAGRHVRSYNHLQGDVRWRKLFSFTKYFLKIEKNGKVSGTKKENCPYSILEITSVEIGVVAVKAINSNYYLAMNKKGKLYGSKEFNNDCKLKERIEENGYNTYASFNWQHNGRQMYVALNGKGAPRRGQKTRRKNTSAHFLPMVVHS
Sequence of Follistatin-related protein 3 (Homo sapiens) (O95633 whole entry, looked up): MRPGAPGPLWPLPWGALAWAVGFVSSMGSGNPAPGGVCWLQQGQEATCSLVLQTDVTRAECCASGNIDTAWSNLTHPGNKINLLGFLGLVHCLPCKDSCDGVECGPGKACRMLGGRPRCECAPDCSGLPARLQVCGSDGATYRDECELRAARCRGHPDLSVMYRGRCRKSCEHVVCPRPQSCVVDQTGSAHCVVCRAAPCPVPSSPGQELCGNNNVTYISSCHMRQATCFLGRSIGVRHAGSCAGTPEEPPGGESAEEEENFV

In the case of `O=C1[C@H]2[C@H]3[C@H](O)[C@H](O)CC(=NOCc4ccccc4)[C@@H]3CC[C@H]2C(=O)N1c1ccc(F)cc1F`, the composite z-score in assay [1] was -0.755; in assay [5], 0.324; in assay [7], -0.205; in assay [8], 0.358; in assay [9], -0.283; in assay [10], -0.125. Also, the composite z-score in assay [11] was 0.0102; in assay [12] it was -0.376; in assay [13] it was -0.554; in [15], 0.224; in [16], -0.0906; in assay [17] it was 0.208. For the same compound, the composite z-score in [18] was 0.286; in assay [19], 0.347; in assay [20], -0.178. Moreover, the z-score was -1.94 (inactive) in assay [2]; -0.469 (inactive) in [3]; -0.996 (inactive) in assay [4]; -0.778 (inactive) in assay [6]; -1.29 (inactive) in [14].

With `O=C1C[C@@H](O)[C@@H](O)[C@@H]2[C@@H]3C(=O)N(Cc4ccccc4)C(=O)[C@@H]3CC[C@@H]12`, the composite z-score is 0.187 in assay [1]; 0.824 in [5]; -0.14 in [7]; 0.45 in assay [8]; 0.618 in [9]; -0.0432 in assay [10]. Further, the composite z-score is 0.463 in assay [11]; -0.222 in [12]; -0.47 in assay [13]; 0.807 in assay [15]; 0.863 in assay [16]; 0.506 in [17]. The composite z-score amounted to 0.888 in assay [18], 0.59 in assay [19] and 0.11 in assay [20]. Also, the z-score is -0.365 (inactive) in assay [2]; -0.136 (inactive) in assay [3]; -0.115 (inactive) in assay [4]; -0.174 (inactive) in [6]; 0.859 (inactive) in assay [14].

For `C[C@@H]1C=CCC(=O)OC[C@H]2O[C@@H](C=C[C@@H]2O)[C@H](C)C=CCC(=O)OC1`, the composite z-score in assay [1] is 1.55; in assay [5], -1.24; in assay [7], -0.254; in [8], 1.86; in assay [9], 0.595; in assay [10], -0.0455. The composite z-score is 1.29 in [11]; -0.594 in assay [12]; -1.55 in assay [13]; 1.1 in assay [15]; 0.963 in assay [16]; 1.23 in assay [17]. The results for the composite z-score in [18], in assay [19] and in [20] were 1.59, 1.53 and 1.91, respectively. Besides, the z-score in [2] is -2.12 (inactive); in [3], -1.24 (inactive); in [4], -0.618 (inactive); in assay [6] it was -0.293 (inactive); in [14], -0.813 (inactive).

Take `CCOC(=O)[C@H](CC(C)C)NC(=O)CCC1CC(OC(=O)NCc2cccc3ccccc23)CC2(CCCC(COC(=O)NCC3CCCCC3)O2)O1` (stereo not given in full): the composite z-score in [1] is 1.47; in assay [5] it was 1.11; in assay [7], -0.0151; in assay [8], 0.895; in [9] it was 0.818; in [10], -0.0828. The composite z-score in [11] is 0.442; in [12], -0.11; in [13], -0.369; in assay [15], 0.924; in assay [16] it was 0.941; in [17], 0.344. Besides, the composite z-score in assay [18] amounted to 0.855; in assay [19], 0.6; in assay [20], 0.0385. For the same compound, the z-score was -0.402 (inactive) in [2]; -0.947 (inactive) in assay [3]; 0.0127 (inactive) in [4]; -0.683 (inactive) in [6]; -1.42 (inactive) in assay [14].

Take `COC(=O)[C@H](C)NC(=O)CCC1CC(OC(=O)NCc2ccc3c(c2)OCO3)CC2(CCCC(COC(=O)NCc3cccc(C(F)(F)F)c3)O2)O1` (stereo not given in full): the composite z-score in [1] is 1.42; in [5], 1.65; in assay [7], -0.0096; in assay [8] it was 0.186; in assay [9], 0.524; in [10] it was -0.0644. For the same compound, the composite z-score in [11] was 1.02; in [12], 0.114; in [13], -0.289; in assay [15] it was 0.818; in assay [16], 0.622; in assay [17], 0.223. Moreover, the composite z-score in assay [18] was 1.14; in assay [19], 0.235; in assay [20], -0.0499. For the same compound, the z-score in assay [2] is -1.04 (inactive); in [3], 0.0536 (inactive); in assay [4] it was 0.253 (inactive); in assay [6] it was -0.15 (inactive); in [14] it was 0.562 (inactive).

The values are drawn from PubChem BioAssay.
